One may read the inhibition as the change of the read-out against control, counted positive when it falls.

We go through 21 compounds from PubChem BioAssay.

In assay [1] the target is Nuclear receptor coactivator 3 (Homo sapiens) (UniProt Q9Y6Q9). Description: SRC3 coactivator transcriptional activity inhibitors, confirmation, cell-based, luminescence, quadruplicate (AID 588792;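 active = mean inhibition over 43.08%, the solvent-only control mean plus 3 SD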;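 also: 0% = DMSO treated cells and 100% = gossypol at 36 µM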). As to conditions: HEK293 GAL4-SRC3 luciferase reporter, at 3.6 µM, active compounds read high. In general terms: In a reporter assay the amount or activity of a reporter protein is the signal.

Assay [2] relates to transactivating tegument protein VP16 (Human herpesvirus 1), Gal4-VP16 luciferase reporter. Description: VP16 transactivation inhibitors, counter-screen for SRC3 inhibitor project, cell-based, luminescence, high throughput (AID 588794; in the data active = inhibition above about 30%). Particulars: mammalian cells, VP16-driven luciferase reporter luminescence; at 3.6 µM; active compounds read high. A general note: A counterscreen serves to expose hits that act by an unwanted route or on another target.

In assay [3] the target is Nuclear receptor coactivator 1 (Homo sapiens) (UniProt Q15788). Kind of assay: SRC1 coactivator transcriptional activity inhibitors, confirmation, cell-based, luminescence, quadruplicate (AID 588820;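 active = mean inhibition above 46.68%, the untreated control wells mean plus 3 SD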;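 also: 0% = DMSO wells and 100% = gossypol 36 µM treated wells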). Particulars: HEK293 GAL4-SRC1 luciferase reporter, at 3.6 µM, active compounds read high.
A short description of assay [4]: VP16 transactivation inhibitors, counter-screen for SRC1 inhibitor project, cell-based, luminescence, high throughput (AID 588824; in the data active = inhibition above about 25%). Particulars: cell-based VP16 transactivation luciferase luminescence; at 3.6 µM; active compounds read high.
The test system of assay [5] is transactivating tegument protein VP16 (Human herpesvirus 1). Description: VP16 transactivation reporter inhibitors, counter-screen for SRC2 inhibitor project, cell-based, luminescence, single concentration (AID 652007). As to conditions: cell-based VP16 transactivation luciferase reporter, at 8.9 µM, active compounds read high.
Assay [6] has as its target Nuclear receptor coactivator 2 (Homo sapiens) (UniProt Q15596). Description: SRC2 coactivator transcriptional activity inhibitors, confirmation, cell-based, luminescence, HEK293, triplicate (AID 652008;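 active = mean inhibition above 46.5%, the solvent-only control mean plus 3 SD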;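 also: 0% = DMSO-treated cells and 100% = Gossypol at 36 µM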). Particulars: HEK293 GAL4-SRC2 luciferase reporter, at 8.9 µM, active compounds read high.

Structures are written as SMILES. The source made the active and inactive calls. Rule as the data show it, unless noted: active = inhibition above about 36%; inactive = the rest.

Sequence of Nuclear receptor coactivator 3 (Homo sapiens) (Q9Y6Q9 whole entry, looked up, the tested form may be a part): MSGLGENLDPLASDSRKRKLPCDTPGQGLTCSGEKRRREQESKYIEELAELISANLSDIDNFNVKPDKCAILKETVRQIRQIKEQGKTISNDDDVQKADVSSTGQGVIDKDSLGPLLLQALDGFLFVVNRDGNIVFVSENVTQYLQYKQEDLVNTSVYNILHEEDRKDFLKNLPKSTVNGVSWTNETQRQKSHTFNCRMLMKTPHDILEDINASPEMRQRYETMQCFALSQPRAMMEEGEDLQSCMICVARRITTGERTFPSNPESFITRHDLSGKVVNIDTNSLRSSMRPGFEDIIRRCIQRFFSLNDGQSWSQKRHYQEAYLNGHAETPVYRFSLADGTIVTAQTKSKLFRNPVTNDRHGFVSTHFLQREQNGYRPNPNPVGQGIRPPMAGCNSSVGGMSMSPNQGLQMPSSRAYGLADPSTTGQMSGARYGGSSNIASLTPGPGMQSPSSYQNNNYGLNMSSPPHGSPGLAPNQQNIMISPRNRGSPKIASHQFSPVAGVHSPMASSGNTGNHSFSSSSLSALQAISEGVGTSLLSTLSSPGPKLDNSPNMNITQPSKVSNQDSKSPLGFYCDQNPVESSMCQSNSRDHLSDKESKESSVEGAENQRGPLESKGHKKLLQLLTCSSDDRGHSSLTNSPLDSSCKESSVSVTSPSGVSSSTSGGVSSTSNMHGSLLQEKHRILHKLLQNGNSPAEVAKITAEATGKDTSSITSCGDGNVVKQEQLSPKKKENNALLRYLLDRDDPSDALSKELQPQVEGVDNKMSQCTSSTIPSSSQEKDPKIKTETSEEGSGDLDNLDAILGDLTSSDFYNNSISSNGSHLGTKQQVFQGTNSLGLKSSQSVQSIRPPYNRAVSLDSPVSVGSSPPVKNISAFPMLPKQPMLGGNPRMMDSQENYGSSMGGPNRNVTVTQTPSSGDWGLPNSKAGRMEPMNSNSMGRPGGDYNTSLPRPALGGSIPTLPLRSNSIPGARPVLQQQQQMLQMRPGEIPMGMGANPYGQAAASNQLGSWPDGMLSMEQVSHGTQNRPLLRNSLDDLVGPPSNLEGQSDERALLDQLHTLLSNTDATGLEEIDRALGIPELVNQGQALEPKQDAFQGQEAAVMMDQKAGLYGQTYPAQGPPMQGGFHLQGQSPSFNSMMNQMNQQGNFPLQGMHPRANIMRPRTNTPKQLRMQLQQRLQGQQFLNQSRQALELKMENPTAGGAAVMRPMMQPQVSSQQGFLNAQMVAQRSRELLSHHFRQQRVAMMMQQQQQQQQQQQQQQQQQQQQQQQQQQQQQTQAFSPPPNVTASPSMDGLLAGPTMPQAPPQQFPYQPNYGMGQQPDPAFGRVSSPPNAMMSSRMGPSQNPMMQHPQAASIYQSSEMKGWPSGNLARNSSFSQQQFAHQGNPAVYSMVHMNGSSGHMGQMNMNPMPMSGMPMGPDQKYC
Sequence of Nuclear receptor coactivator 1 (Homo sapiens) (Q15788 whole entry, looked up, the tested form may be a part): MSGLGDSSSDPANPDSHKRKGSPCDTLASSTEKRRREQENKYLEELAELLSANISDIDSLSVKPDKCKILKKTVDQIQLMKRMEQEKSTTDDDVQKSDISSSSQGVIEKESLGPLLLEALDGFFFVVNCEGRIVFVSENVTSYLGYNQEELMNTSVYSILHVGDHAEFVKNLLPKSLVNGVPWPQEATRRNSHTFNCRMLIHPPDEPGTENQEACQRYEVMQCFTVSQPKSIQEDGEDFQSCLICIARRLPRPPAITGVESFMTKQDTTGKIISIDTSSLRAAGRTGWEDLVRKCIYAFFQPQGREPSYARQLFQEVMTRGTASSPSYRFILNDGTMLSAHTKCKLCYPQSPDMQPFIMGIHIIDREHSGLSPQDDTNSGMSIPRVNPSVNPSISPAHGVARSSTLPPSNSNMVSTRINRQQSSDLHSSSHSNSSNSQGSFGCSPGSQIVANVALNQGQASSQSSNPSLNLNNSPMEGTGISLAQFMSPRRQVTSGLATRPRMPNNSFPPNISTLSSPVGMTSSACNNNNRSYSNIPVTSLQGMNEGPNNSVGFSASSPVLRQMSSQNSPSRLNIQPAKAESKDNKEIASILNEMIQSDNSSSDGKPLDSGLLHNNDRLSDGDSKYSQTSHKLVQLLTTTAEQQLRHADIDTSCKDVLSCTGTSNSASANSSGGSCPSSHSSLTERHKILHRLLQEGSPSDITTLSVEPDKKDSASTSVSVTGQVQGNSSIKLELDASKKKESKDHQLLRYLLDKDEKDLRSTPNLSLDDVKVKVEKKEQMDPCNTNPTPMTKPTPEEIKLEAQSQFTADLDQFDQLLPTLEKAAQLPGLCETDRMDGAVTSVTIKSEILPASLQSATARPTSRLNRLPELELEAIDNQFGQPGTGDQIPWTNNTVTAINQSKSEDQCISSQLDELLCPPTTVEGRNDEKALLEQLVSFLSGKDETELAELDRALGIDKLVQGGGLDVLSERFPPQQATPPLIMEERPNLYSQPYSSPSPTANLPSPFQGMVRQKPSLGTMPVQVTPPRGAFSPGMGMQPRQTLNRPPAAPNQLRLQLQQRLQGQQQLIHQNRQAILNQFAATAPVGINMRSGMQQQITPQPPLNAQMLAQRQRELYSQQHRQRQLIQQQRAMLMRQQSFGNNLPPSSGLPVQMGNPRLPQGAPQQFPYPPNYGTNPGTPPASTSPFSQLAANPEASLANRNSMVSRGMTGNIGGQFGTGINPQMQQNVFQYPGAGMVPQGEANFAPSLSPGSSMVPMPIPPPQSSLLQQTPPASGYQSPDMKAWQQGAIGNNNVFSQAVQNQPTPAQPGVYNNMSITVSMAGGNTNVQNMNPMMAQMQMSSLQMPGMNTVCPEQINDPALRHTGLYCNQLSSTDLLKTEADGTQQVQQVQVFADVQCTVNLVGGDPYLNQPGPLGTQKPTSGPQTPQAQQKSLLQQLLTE
Sequence of Nuclear receptor coactivator 2 (Homo sapiens) (Q15596 whole entry, looked up, the tested form may be a part): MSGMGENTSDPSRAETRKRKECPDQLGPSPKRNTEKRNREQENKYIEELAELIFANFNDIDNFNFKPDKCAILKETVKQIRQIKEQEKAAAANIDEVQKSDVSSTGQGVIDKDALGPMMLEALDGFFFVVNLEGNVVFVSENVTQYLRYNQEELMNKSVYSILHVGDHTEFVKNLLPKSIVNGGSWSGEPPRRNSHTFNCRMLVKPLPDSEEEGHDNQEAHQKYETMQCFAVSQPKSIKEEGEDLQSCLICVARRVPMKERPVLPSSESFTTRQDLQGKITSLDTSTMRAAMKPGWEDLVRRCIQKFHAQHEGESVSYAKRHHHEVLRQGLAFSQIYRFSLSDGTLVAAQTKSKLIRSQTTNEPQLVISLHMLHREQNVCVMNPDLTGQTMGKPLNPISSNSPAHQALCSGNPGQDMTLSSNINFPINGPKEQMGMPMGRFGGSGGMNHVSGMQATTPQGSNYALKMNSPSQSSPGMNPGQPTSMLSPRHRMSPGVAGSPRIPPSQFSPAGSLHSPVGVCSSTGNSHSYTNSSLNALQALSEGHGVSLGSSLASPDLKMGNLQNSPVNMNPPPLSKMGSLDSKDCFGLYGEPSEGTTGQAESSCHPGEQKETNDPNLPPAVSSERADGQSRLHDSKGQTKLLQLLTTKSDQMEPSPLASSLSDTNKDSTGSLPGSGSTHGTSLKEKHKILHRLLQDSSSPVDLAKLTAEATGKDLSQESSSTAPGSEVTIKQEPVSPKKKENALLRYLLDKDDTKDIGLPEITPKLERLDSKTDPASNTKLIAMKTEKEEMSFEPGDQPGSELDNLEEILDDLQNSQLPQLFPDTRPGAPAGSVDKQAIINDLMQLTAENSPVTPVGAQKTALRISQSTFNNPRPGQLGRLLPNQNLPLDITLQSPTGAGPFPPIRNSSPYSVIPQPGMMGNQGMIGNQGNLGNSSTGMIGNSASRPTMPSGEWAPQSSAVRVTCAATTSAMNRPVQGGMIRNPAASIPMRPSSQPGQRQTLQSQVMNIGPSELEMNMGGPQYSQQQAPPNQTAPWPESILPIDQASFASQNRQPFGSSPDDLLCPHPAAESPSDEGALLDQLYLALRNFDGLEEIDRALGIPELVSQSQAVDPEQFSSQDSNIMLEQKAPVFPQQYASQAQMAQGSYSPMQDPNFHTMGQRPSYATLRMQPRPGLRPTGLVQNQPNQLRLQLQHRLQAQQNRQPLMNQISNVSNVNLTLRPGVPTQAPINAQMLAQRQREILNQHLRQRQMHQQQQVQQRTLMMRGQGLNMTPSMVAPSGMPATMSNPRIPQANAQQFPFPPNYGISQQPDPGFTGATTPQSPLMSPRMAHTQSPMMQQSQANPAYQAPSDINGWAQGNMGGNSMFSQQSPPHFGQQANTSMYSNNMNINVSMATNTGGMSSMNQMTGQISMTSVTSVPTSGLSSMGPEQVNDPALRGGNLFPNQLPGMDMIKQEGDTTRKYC

For the compound `CCCC(=O)N1CCN(c2ccc(NC(=O)c3cc4ccccc4o3)cc2Cl)CC1`, the inhibition in assay [1] was -3.22% (inactive); in assay [2], 5.64% (inactive); in assay [3], -6.77% (inactive); in assay [4], 6.71% (inactive); in assay [5], 35.5% (active); in assay [6], 27.2% (inactive).

With `CN1CCN(c2ccc(NC(=O)N3CCc4ccccc43)cc2)CC1`, the inhibition in assay [1] is 32.5% (inactive); in assay [2], 13.4% (inactive); in assay [3], -43.7% (inactive); in assay [4], -20.3% (inactive); in assay [5] it was -18.3% (inactive); in assay [6], 53.1% (active).

Take `Oc1ccc(N=Nc2ccc3c(c2)OCCO3)c2cccnc12`: the inhibition in assay [1] was 19.8% (inactive); in assay [2], -38.3% (inactive); in assay [3] it was 4.34% (inactive); in assay [4], -39.5% (inactive); in assay [5] it was -16.8% (inactive); in assay [6], -7.52% (inactive).

For the compound `Cn1nc(C(F)(F)F)c(C#N)c1N1CCN(c2ccccc2)CC1`, the inhibition is 56.3% (active) in assay [1]; 31.5% (active) in assay [2]; 35.6% (inactive) in assay [3]; 19.3% (inactive) in assay [4]; 4.83% (inactive) in assay [5]; 27.6% (inactive) in assay [6].

For the compound `COc1ccc(-c2cn[nH]c2-c2ccc(O)cc2O)cc1`, the inhibition is 67.1% (active) in assay [1]; 46.2% (active) in assay [2]; 53.9% (active) in assay [3]; 37.3% (active) in assay [4]; -0.83% (inactive) in assay [5]; 50% (active) in assay [6].

On to `O=C1NC(=S)N/C1=C\c1cccnc1`, for which the inhibition in assay [1] is 49.2% (active); in assay [2], 36.6% (active); in assay [3], 52.9% (active); in assay [4] it was 33.3% (active); in assay [5] it was 0.14% (inactive); in assay [6] it was 44% (inactive).

In the case of `C/C(=N\Nc1ncnc2sc(C)c(C)c12)c1ccccn1`, the inhibition in assay [1] is 63.2% (active); in assay [2], 70.1% (active); in assay [3] it was 18.5% (inactive); in assay [4], 50.4% (active); in assay [5], -48.8% (inactive); in assay [6] it was 1.02% (inactive).

For the compound `C=C1C(=O)O[C@H]2C[C@H]1[C@@H](OC(C)=O)C/C(C)=C/CC/C(C)=C\CC[C@]2(C)O`, the inhibition in assay [1] is 43.6% (active); in assay [2], 57.6% (active); in assay [3] it was 37% (inactive); in assay [4], 49.1% (active); in assay [5], 34.3% (inactive); in assay [6], 28.4% (inactive).

For `CC1(Cc2cccc(F)c2)C(=O)Nc2ccc(-c3cccnc3)cc21` (stereo unspecified), the inhibition in assay [1] is 66.8% (active); in assay [2], 49.2% (active); in assay [3] it was 65% (active); in assay [4], 49% (active); in assay [5], 8.45% (inactive); in assay [6] it was 56% (active).

In the case of `Cc1ccccc1C(=O)N1CCN(c2ccc(NC(=O)CSc3ccc(Cl)cc3)cc2)CC1`, the inhibition is 46.2% (active) in assay [1]; 45.8% (active) in assay [2]; 46.8% (active) in assay [3]; 38.8% (active) in assay [4]; 18.4% (inactive) in assay [5]; 51.5% (active) in assay [6].

As to `CCN(CC)Cc1c(O)ccc2c([N+](=O)[O-])c(C)n(-c3ccc(OC)cc3)c12`, the inhibition in assay [1] is 69% (active); in assay [2] it was 50.9% (active); in assay [3] it was 68.7% (active); in assay [4] it was 54.7% (active); in assay [5], 15.8% (inactive); in assay [6], 41.4% (inactive).

For `NNC(=O)c1cc2ccccc2cc1O`, the inhibition was 67.7% (active) in assay [1]; 12.8% (inactive) in assay [2]; 37.5% (inactive) in assay [3]; 19.3% (inactive) in assay [4]; 16.4% (inactive) in assay [5]; 77.8% (active) in assay [6].

Regarding `COCC(C)n1c(C)cc(C(=O)COC(=O)c2cccn2C)c1C` (stereo unspecified), the inhibition was 9.47% (inactive) in assay [1]; -13.8% (inactive) in assay [2]; -58.2% (inactive) in assay [3]; -61% (inactive) in assay [4]; 48.1% (active) in assay [5]; 57.2% (active) in assay [6].

With `COc1ccc(-c2cn[nH]c2-c2ccc(OC)cc2O)cc1`, the inhibition in assay [1] was 54.6% (active); in assay [2], 26.5% (inactive); in assay [3], 46.3% (inactive); in assay [4] it was 29.9% (active); in assay [5] it was 2.11% (inactive); in assay [6], 25.8% (inactive).

With `CN(C)C(=O)c1cccc(-c2cnc3sc(NCc4ccc5c(c4)OCO5)nn23)c1`, the inhibition is 53.2% (active) in assay [1]; 35.7% (active) in assay [2]; 51.8% (active) in assay [3]; 33.7% (active) in assay [4]; 8.86% (inactive) in assay [5]; 62.2% (active) in assay [6].

For the compound `CCCCN1C=CC(=C2C(=O)c3ccccc3C2=O)C=C1`, the inhibition in assay [1] was 41.5% (inactive); in assay [2], 23.1% (inactive); in assay [3], -41.3% (inactive); in assay [4] it was 14.1% (inactive); in assay [5], 51% (active); in assay [6], 73.1% (active).

Regarding `CC(C)(C)C(=O)Nc1ccc(N=Nc2ccccc2)cc1`, the inhibition in assay [1] was 69.1% (active); in assay [2], 28.6% (inactive); in assay [3], -19.6% (inactive); in assay [4] it was -23.9% (inactive); in assay [5] it was 54.7% (active); in assay [6], 66% (active).

Consider `C=CC[n+]1c(-c2ccc(C)cc2)csc1Nc1ccc(NC(C)=O)cc1`, for which the inhibition in assay [1] is 29.6% (inactive); in assay [2] it was -12.8% (inactive); in assay [3] it was 4.13% (inactive); in assay [4] it was -3.13% (inactive); in assay [5] it was 62.2% (active); in assay [6], 86.8% (active).

On to `CCOC(=O)c1cccc2c1-c1ccccc1/C2=N/O`, for which the inhibition in assay [1] is 39.8% (inactive); in assay [2], 23.7% (inactive); in assay [3] it was 46.5% (inactive); in assay [4], 23.2% (inactive); in assay [5], -10.8% (inactive); in assay [6] it was 24.9% (inactive).

For `Cc1ccc(C(=O)CN2C(=O)c3ccccc3S2(=O)=O)cc1`, the inhibition in assay [1] was 31.6% (inactive); in assay [2], 48.8% (active); in assay [3] it was -23.7% (inactive); in assay [4] it was 41.4% (active); in assay [5] it was 65% (active); in assay [6] it was 61.9% (active).

For `Cc1[nH]ccc2c1[nH]c1cc(=O)ccc12`, the inhibition was 56% (active) in assay [1]; 39.5% (active) in assay [2]; 59.1% (active) in assay [3]; 38.7% (active) in assay [4]; 3.4% (inactive) in assay [5]; 26% (inactive) in assay [6].
